From PubChem BioAssay
Hits are enriched below; roughly 21% of the tested compounds scored in any of these assays.
SARS PLP yeast – inhibitors of SARS-CoV papain-like protease in yeast; S. cerevisiae expressing SARS-CoV PLpro, growth rescue; Potency, µM (series often up to 32.9 µM), for the others: top-dose activity, positive = growth rescue, usual class: activators; 330,000 tested, 0.19% active; AID 485353; calls by dose curve; note: potency is the fitted concentration of half-maximal effect; 0% is about no effect; nearly all actives have a fitted effect of over 55% in size
Cycloheximide cs – affects cycloheximide protein synthesis inhibition readout, counter-screen | AID 2314 | max response, % | 300,000 tested, 12% active | cell reporter, cycloheximide protein synthesis inhibition counterscreen; in the data active = max response mostly above about 13%, no sharp cut-off; inactive = mostly below about 14%; note: read at 38.3 µM for the half of the compounds with a filed dose; 0% is about no effect
NS1 inh – influenza NS1 inhibition; Potency, µM (top dose mostly 46.1 µM), for the others: at the highest dose activity, positive = more growth; 270,000 tested, 0.4% active; calls by dose curve; note: potency is the fitted concentration of half-maximal effect; actives are rising curves; nearly all actives have a fitted effect of over 50% in size
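A cell-based growth assay was used: compounds that relieve NS1-induced slow growth of budding yeast raise OD600. Assay medium was yeast nitrogen base with ammonium sulphate and -URA supplement, pH 6.0, with 2% galactose.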
Pf growth 96h – P. falciparum growth inhibition at 96 hours. P. falciparum luciferase reporter growth, 96 h. Potency, µM (doses to about 28.7 µM), for the others: at the highest dose activity change, negative = inhibition, most hits filed as inhibitors. 320,000 tested, 6.9% active; note: potency is the fitted concentration of half-maximal effect; % is set by controls: 0 for no effect and ±100 for the full control effect
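P. falciparum expressing integrated firefly luciferase grown in erythrocytes (2% hematocrit, 0.05% parasitemia final) with compounds for 96 hours at 37 C, 5% CO2. Growth inhibition read as loss of luminescence after adding luciferase detection reagent.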
Shiga toxin inh – blocks Shiga toxin action in Vero cells; Vero cells, Shiga toxin protein synthesis inhibition reporter; 290,000 tested, 9.2% active; inhibition, % at 38.7 µM; in the data active = inhibition mostly above about 28%, no sharp cut-off; inactive = mostly below about 43%; note: 0% is about no effect
Pf growth 48h – P. falciparum growth inhibition at 48 hours (one generation) | P. falciparum luciferase growth in erythrocytes, 48 h | 310,000 tested, 5.9% active | AID 504832 | Potency, µM (doses to about 28.7 µM), for inactives: top-dose activity change, negative = inhibition, hits mostly inhibitors; note: potency is the fitted concentration of half-maximal effect; % is set by controls: 0 for no effect and ±100 for the full control effect
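Luminescence readout; reporter = integrated firefly luciferase in P. falciparum. RBC culture at 2% hematocrit, 0.1% parasitemia final, 37 C/5% CO2; decreased signal taken as growth inhibition.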
Numbers without * were called inactive; ? = inconclusive; . = no result given. Unless noted, calls come from the whole dose curve; as a rule, active = well fitted inhibition curve with a large enough effect; inconclusive = small, poorly fitted or top-dose-only effect, or another doubt; inactive = no such curve, though single readings can be large or run the other way.

SMILES	SARS PLP yeast	Cycloheximide cs	NS1 inh	Pf growth 96h	Shiga toxin inh	Pf growth 48h
Cn1c(O)c(C2=c3ccccc3=NC2=O)sc1=Nc1ccc(Cl)cc1	5.1%	7.0*	10.9%	-5.2%	7.1	22.3%
CCN(CC)c1ccc(NC(=O)c2cccc(OC)c2)c(C)c1	-1.4%	16.5*	-5.8%	148.1%	24.8	3.6%
CC(Oc1ccccc1F)C(=O)NNC(=O)c1cc2ccccc2o1 (stereo not drawn)	1.3%	-1.7	.	1.0%	27.4	-0.1%
COCCCNC(=O)c1ccc(-n2c(-c3ccccc3)cc3c2CCCCC3)cc1	.	22.7*	.	.	103.4*	.
Cc1cc(=O)oc2ccc(OCC(=O)NCc3ccco3)cc12	5.4%	9.0	-2.1%	58.7%	-14.6	.
Cc1nonc1NC(=O)CSc1nc2ccccc2o1	-0.2%	-2.0	-21.2%	36.4%	0.8	13.1µM*
CCOc1ccc2nc(SCC(=O)Nc3ccc4[nH]c(=O)[nH]c4c3)[nH]c2c1	-4.9%	.	.	-64.2%	.	?
CCN1C(=O)CC(N2CCN(c3ccc(C(=O)c4ccccc4)cc3)CC2)C1=O (stereo not drawn)	.	63.9*	-9.7%	.	105.8*	?
CCOc1ccccc1N(C)S(=O)(=O)c1ccc2c(c1)CC(C)N2C(=O)C1CC1 (stereo not drawn)	26.0%	-0.8	-3.9%	?	-1.7	?
CCCNc1ncccc1C(N)=O	-5.0%	-6.5	2.8%	?	-8.6	28.5%
COc1ccc(CNC(=O)C/C(C)=N/NC(=O)COc2ccccc2)cc1	3.5%	7.4	2.1%	-11.9%	6.4	-3.5%
O=C(CSc1nc(=O)n(CCCN2CCOCC2)c2c1CCCC2)Nc1cccc(F)c1	-1.3%	.	.	?	.	?
COc1ccc(C2c3ccc(O)cc3Oc3ncn4nc(-c5ccncc5)nc4c32)cc1OC (stereo not drawn)	1.0%	-1.4	7.5%	3.29µM*	-6.4	1.31µM*
Clc1cc(Cl)c2nc(N3CCCC3)sc2c1	.	.	-6.7%	.	.	.
CS(=O)(=O)c1ccc(Cl)c(NC(=O)COC(=O)COc2ccc3c(c2)CCC3)c1	-1.7%	.	.	53.3%	.	-19.7%
Cc1cccc(/C=C2\CCC(=C3SCCCS3)C2=O)c1	0.3%	44.4*	-12.4%	80.6%	79.9*	166.1%
CC(=O)c1cccc(NC(=O)c2cc(-c3cccs3)on2)c1	0.1%	14.3*	-4.0%	2.7%	32.1	172.8%
C/C(CC(=O)Nc1ccc(Cl)c(C(F)(F)F)c1)=N\NC(=O)c1cnccn1	-0.6%	41.2*	8.5%	-8.5%	74.2*	?
O=c1c2ccccc2nc(CN2CCCCCC2)n1-c1ccc(F)cc1	-6.2%	-1.6	?	.	-6.4	?
CCOC(=O)C1=CN(Cc2cccc(F)c2)S(=O)(=O)N(C)C1CCc1ccccc1 (stereo not drawn)	-4.6%	.	.	.	.	.
CCN(c1ccc(C)cc1C)S(=O)(=O)c1nnc(NC(=O)C(C)C)s1	-0.8%	0.9	5.4%	-6.0%	-18.6	13.1µM*
CCOc1ccc(NC(=O)C2CCCN(C)C2)cc1 (stereo not drawn)	1.1%	0.5	6.2%	58.2%	-7.1	-0.3%
Cc1cc(N2CCN(C)CC2)nc2ccc(NC(=O)c3ccccc3F)cc12	0.0%	36.6*	.	9.28µM*	71.6*	32.7%
CCN(CC)CCn1c(NCc2nc3ccccc3n2Cc2ccccc2)nc2ccccc21	-5.1%	-4.4	2.1%	3.7µM*	-9.2	.
CCN(CC)S(=O)(=O)c1cc(NC(=O)C(C)N(C)CC(=O)Nc2c(C)cccc2C)ccc1C (stereo not drawn)	-6.7%	-1.5	-21.4%	11.7µM*	-4.2	11.7µM*
N#C/C(=C(/O)COC(=O)Cc1c[nH]c2ccccc12)c1nc2ccccc2[nH]1	3.6%	14.1*	3.7%	?	65.5*	8.2%
